The list is not random: actives were taken first. Their share in the collection is about 19%.
TDP1 cell noCPT = qHTS for Inhibitors of human tyrosyl-DNA phosphodiesterase 1 (TDP1): qHTS in cells in absence of CPT. DT40 Tdp1-/- hTDP1 cells, no CPT, ATP luminescence, 48 h. Potency, µM (series often up to 46.2 µM), hits mostly inhibitors. 420,000 tested, 15% active. AID 686978, 2013; also: nearly all actives have a fitted effect of over 55% in size
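Cells were dispensed at 400 per well, compounds added by pin tool, plates incubated ≥48 hr at 37 °C, then CellTiter-Glo added for 30 min at room temperature before luminescence reading. Line: DT40 Tdp1-/- complemented with hTDP1; camptothecin omitted.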
BCR signal inh = chronic active BCR signaling inhibition; ABC-DLBCL IkBa-CBG/CBR reporter, luminescence ratio, 4 h; Potency, µM (highest dose often 46.1 µM), usual class: inhibitors; 340,000 tested, 0.05% active; active = well fitted inhibition curve with a large enough effect in the signal ratio, with a control signal flat, not every such curve was filed as active; inconclusive = small, poorly fitted or top-dose-only effect, or effect the other way, or a change in a side signal; the % refers to the signal ratio
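TMD8 human ABC-DLBCL cells with doxycycline-inducible IκBα–green luciferase fusion and unfused red luciferase, in 0.5% FBS medium; compounds up to 46 uM, 4 h at 37C. Green/red luminescence ratio, filter-overlap corrected, fitted to concentration-response curves.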
MCF10A rereplic = DNA re-replication induction in MCF 10a cells. MCF 10A DNA re-replication, Hoechst nuclear intensity, 48 h. AID 624296. 350,000 tested, 2.9% active. Potency, µM (top dose mostly 46.1 µM), hits mostly activators; also: nearly all actives have a fitted effect of over 50% in size
DT40 TDP1 CPT = DT40-hTDP1 cell growth loss with CPT; AID 686979; Potency, µM (titrated, usually from 46.2 µM), most hits filed as inhibitors; chicken DT40 Tdp1-/-;hTDP1 cells + 20 nM CPT, ATP luminescence, 48 h; 420,000 tested, 12% active; also: nearly all actives have a fitted effect of over 55% in size
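Chicken DT40 Tdp1-/- cells stably complemented with human TDP1 were seeded at 400 cells/well in medium containing 20 nM camptothecin, exposed to pin-transferred compounds, and grown at 37 °C for at least 48 hr. Viability was read as ATP luminescence.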
IL-1B inflam inh = inhibitors of inflammasome signaling (IL-1 beta secretion) | THP-1 LPS/ATP IL-1B secretion, AlphaLISA, 16 h; hits give low values | activity change, % at 57.5 µM | 360,000 tested, 4.7% active | AID 743279; in the data active = activity change below about -50%; inconclusive = mostly about -30% to -49%
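THP-1 cells pretreated 1 hr with compounds (up to 57.5 uM final), then stimulated with LPS (250 ng/mL final) plus ATP (1.25 mM final); secreted IL-1B measured by AlphaLISA after 16 hr, decreased signal indicating inhibition.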
SW480 rereplic = DNA re-replication induction in SW480 cells; Potency, µM (series often up to 46.1 µM), hits mostly activators; 340,000 tested, 1.8% active; SW480 DNA re-replication, Hoechst DNA content imaging, 48 h; also: nearly all actives have a fitted effect of over 55% in size
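Image-based DNA-content assay: after two days of treatment, nuclei were labelled with the DNA dye Hoechst and imaged, and hits were compounds raising the count of nuclei showing high fluorescence intensity.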
Hits are given with their value; [ ] = remark or other dose. Unless noted, calls follow the shape of the dose curve; as a rule, active = well fitted curve in the direction sought with a large enough effect; inconclusive = small, poorly fitted or top-dose-only effect, or another doubt; inactive = no such curve, though single readings can be large; an effect the other way counts as inactive or inconclusive.

For Nc1nc(Nc2cccc(F)c2)nc(N2CCOCC2)c1[N+](=O)[O-] the results were TDP1 cell noCPT inactive, BCR signal inh inactive, MCF10A rereplic inconclusive, DT40 TDP1 CPT inactive, IL-1B inflam inh inactive and SW480 rereplic inconclusive.
For CN1CCN(c2nc(-c3ccc(Cl)cc3Cl)nc3ccccc23)CC1 the results were TDP1 cell noCPT inconclusive, BCR signal inh inactive, MCF10A rereplic inactive, DT40 TDP1 CPT inconclusive, IL-1B inflam inh inconclusive and SW480 rereplic inactive.
`CSc1nsc(/C=C/Nc2ccc(C)cc2)c1C#N` gave TDP1 cell noCPT inactive, MCF10A rereplic inconclusive, DT40 TDP1 CPT inconclusive, IL-1B inflam inh inactive and SW480 rereplic inconclusive.
For Cc1ccc2c(CN3CCN(c4ccccc4)CC3)cc(=O)oc2c1 the results were TDP1 cell noCPT inactive, DT40 TDP1 CPT inactive and IL-1B inflam inh inactive.
`COc1cc(OC)c(NC(c2nnc(-c3ccccc3)o2)c2ccc(F)cc2Cl)cc1Cl` (configuration not stated) gave TDP1 cell noCPT 18µM and DT40 TDP1 CPT inconclusive.
Screening COc1ccc(-c2nc3c4ccccc4ccn3c2Cc2ccccc2)cc1OC returned TDP1 cell noCPT 16µM, DT40 TDP1 CPT inconclusive and IL-1B inflam inh inactive.
Screening CC(C)NC(=O)C1CCC(Cn2c(=O)c3sccc3n(CC(=O)N3CCCC3)c2=O)CC1 (configuration not stated) returned TDP1 cell noCPT inactive and DT40 TDP1 CPT inactive.
Nc1nc(NCc2ccco2)nc(N2CCCCCC2)c1[N+](=O)[O-] was read as TDP1 cell noCPT 16µM, BCR signal inh inactive, MCF10A rereplic inactive, DT40 TDP1 CPT 21µM, IL-1B inflam inh inactive and SW480 rereplic inactive.
For CCOC(=O)c1c(-c2ccccc2)nc2ccc(Cl)cn12 the results were TDP1 cell noCPT 16µM, BCR signal inh inconclusive, MCF10A rereplic inactive, DT40 TDP1 CPT inconclusive, IL-1B inflam inh inactive and SW480 rereplic inactive.
`CCS(=O)(=O)c1ccc(C(=O)Nc2cccc(Cl)c2)c(Cl)c1Cl` gave TDP1 cell noCPT 21µM, BCR signal inh inactive, MCF10A rereplic inactive, DT40 TDP1 CPT inconclusive, IL-1B inflam inh inconclusive and SW480 rereplic inactive.
For C/C(=C\C(=O)c1ccccc1)Nc1ccc(N2CCOCC2)cc1 the results were TDP1 cell noCPT inconclusive, BCR signal inh inactive, MCF10A rereplic inactive[0.0737 µM], DT40 TDP1 CPT inactive, IL-1B inflam inh inactive and SW480 rereplic inactive.
Screening COCCn1c(SCC(=O)Nc2cccnc2Cl)nc2cc(Cl)ccc2c1=O returned TDP1 cell noCPT inactive, BCR signal inh inconclusive, MCF10A rereplic inactive, DT40 TDP1 CPT inactive, IL-1B inflam inh inactive and SW480 rereplic inactive.
`CN(Cc1c(F)cccc1Cl)C(=O)c1cccc(S(=O)(=O)NCc2ccccc2)c1` gave TDP1 cell noCPT 18.4µM, BCR signal inh inactive, MCF10A rereplic inactive, DT40 TDP1 CPT 23.1µM, IL-1B inflam inh inactive and SW480 rereplic inactive.
For COc1ccccc1-c1cccc(-c2nc(C(=O)Nc3nccs3)cc3c2[C@@H](CCO)N(C(=O)CC2CC2)C3)c1 the results were TDP1 cell noCPT 12µM, DT40 TDP1 CPT 18µM and IL-1B inflam inh inconclusive.
Cc1ccc(NCCCn2cnc3c(OCc4ccccc4)ncnc32)cc1C was read as TDP1 cell noCPT inconclusive, MCF10A rereplic inactive, DT40 TDP1 CPT inconclusive, IL-1B inflam inh inactive and SW480 rereplic inactive.
Screening COc1ccc(N(CC(=O)NCCSc2ccccn2)S(=O)(=O)c2ccccc2)c(OC)c1 returned TDP1 cell noCPT 21µM, BCR signal inh inactive, MCF10A rereplic inactive, DT40 TDP1 CPT inconclusive, IL-1B inflam inh inactive and SW480 rereplic inactive.
`CC1(C)N=C(SCC(=O)Nc2ccccc2)C(c2ccc(Cl)cc2)=N1` gave TDP1 cell noCPT 15µM, BCR signal inh inconclusive, MCF10A rereplic inconclusive, DT40 TDP1 CPT 23µM, IL-1B inflam inh -93 and SW480 rereplic inactive.
Screening COc1ccc(CCC(C)NCc2ccccc2OC)cc1 (configuration not stated) returned TDP1 cell noCPT inconclusive, BCR signal inh inactive, MCF10A rereplic inactive, DT40 TDP1 CPT 26µM, IL-1B inflam inh -82 and SW480 rereplic inconclusive.
COc1ccc(/C=N/c2c(-c3ccc(OC)cc3)nc3n2CCS3)cc1 was read as TDP1 cell noCPT 16.4µM, BCR signal inh inconclusive, MCF10A rereplic inactive, DT40 TDP1 CPT inconclusive, IL-1B inflam inh inconclusive and SW480 rereplic inactive.
Screening O=C(O)CSc1nc2ccc(C(=O)c3ccccc3)cc2[nH]1 returned TDP1 cell noCPT inactive, BCR signal inh inconclusive, MCF10A rereplic inactive, DT40 TDP1 CPT inactive, IL-1B inflam inh inactive and SW480 rereplic inactive[9.22 µM].
Cc1nc2ccccn2c1C(=O)CSc1cccc(Cl)c1 was read as TDP1 cell noCPT inconclusive, BCR signal inh inconclusive, MCF10A rereplic inactive, DT40 TDP1 CPT inconclusive, IL-1B inflam inh -70 and SW480 rereplic inactive.
For Cn1c2ccccc2c2c(C(=O)NCCCN3CCCC3=O)cn(C3CCCCC3)c(=O)c21 the results were TDP1 cell noCPT inconclusive, BCR signal inh inactive, MCF10A rereplic inactive, DT40 TDP1 CPT inactive, IL-1B inflam inh inactive and SW480 rereplic inactive.
Screening Cc1ccc(NC(=O)c2ccc(NC(=O)N3CCSc4nc(C)cc(C)c43)cc2)c(Cl)c1 returned TDP1 cell noCPT inactive and DT40 TDP1 CPT inconclusive.
`COC(=O)[C@]12CCCCC=C1N(Cc1ccc(Cl)cc1Cl)C(=O)[C@H](CC(=O)N1CCSCC1)C2` gave TDP1 cell noCPT 16µM, DT40 TDP1 CPT inconclusive and IL-1B inflam inh inactive.
Screening COC(C[C@H]1O[C@@H]1[C@H](O)COCc1ccccc1)OC returned TDP1 cell noCPT inactive, BCR signal inh inactive, MCF10A rereplic inactive, DT40 TDP1 CPT inactive, IL-1B inflam inh inactive and SW480 rereplic inactive[9.22 µM].
`Cc1ccccc1C(=O)N1N=C(c2cccc(NS(C)(=O)=O)c2)CC1c1cccs1` (configuration not stated) gave TDP1 cell noCPT inactive, BCR signal inh inactive, MCF10A rereplic inactive, DT40 TDP1 CPT inactive, IL-1B inflam inh inactive and SW480 rereplic inactive.

High-throughput results as filed in PubChem BioAssay.
